Screening results from PubChem BioAssay.
Redox H2O2 prof: compounds producing H2O2 with reducing agent – biochemical, NIH compound library profiling, artefact control for MLSCN library redox annotation, primary screen; DTT-dependent redox cycling H2O2, phenol red/HRP absorbance; 100% = 100 µM peroxide control, 0% = buffer; activation, % at 10 µM; actives 0.03% (n = 200,000); AID 878;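 active means activation of at least 50% relative to the plate's high and low controls in the primary single-dose screen; inactive means activation below 50%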;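 further: compound incubated with DTT at 0.8 mM final as the reducing agent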
FAS-TE inh: inhibitors of human fatty acid synthase thioesterase domain; P49327; recombinant FAS-TE, OMFH fluorogenic substrate, fluorescence endpoint; inhibition, % at 15 µM; actives 0.67% (n = 360,000); AID 602261;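 active means compounds whose normalised, plate-corrected inhibition of enzyme fluorescence in the single-dose primary screen is 50% or more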;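 further: 0% = DMSO with enzyme and 100% = substrate without enzyme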
p97 ATPase inh: blocks human p97 ATPase activity; P55072; recombinant p97 ATPase, Kinase-Glo ATP luminescence, 3 h; inhibition, % at 8 µM; actives 0.42% (n = 220,000); in the data active means inhibition above about 15%;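 further: 0% = DMSO vehicle and 100% = wells lacking enzyme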
Furin inh: human furin inhibition; AID 463115; actives 0.061% (n = 220,000); purified furin, fluorogenic substrate cleavage; P09958; inhibition, % at 20 µM or 30 µM; in the data active means inhibition above about 25%
SUMO HTRF inh: SUMOylation inhibition | inhibition, % at 35 µM | HTRF SUMOylation assay, SAE1/SAE2 + UBC9, in vitro | P63279 | actives 0.36% (n = 290,000) | AID 2006; in the data active means inhibition above about 50%, passing the limit was not always enough
PKD1 inh: blocks activity of human protein kinase D1; PKD1 kinase fluorescence polarization assay; inhibition, % (concentration not given with the values); actives 0.056% (n = 200,000); AID 797; in the data active means inhibition above about 50%
FAS-TE inh conf: FAS thioesterase (human) inhibition, confirmation; actives 45% (n = 2,300); AID 624325; shares compounds with FAS-TE inh; inhibition, % at 15 µM; recombinant FAS-TE, OMFH fluorogenic substrate, fluorescence;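 active means compounds inhibiting the enzyme by at least 50% at 15 µM in any one of the replicates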;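 further: 0% = enzyme with DMSO only and 100% = wells lacking enzyme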
Numbers without * were called inactive. Shown are actives, neighbours in structure and some others; about 1.2% of the full set was active somewhere.

For CC(=O)NNc1nc(-c2ccc(C)cc2)cs1 the results were Redox H2O2 prof 0.2, FAS-TE inh -9.3, p97 ATPase inh 4.1, Furin inh -31.8, SUMO HTRF inh -11.9 and PKD1 inh -3.0.
COCCCn1cc(CN2CC(N3CCN(C)CC3)CS2(=O)=O)nn1 (configuration not stated) was read as FAS-TE inh -13.9.
For Cc1ccc(S(=O)(=O)N2CC(C)C(=O)CC2C)cc1 (configuration not stated) the results were FAS-TE inh -4.7 and SUMO HTRF inh -2.5.
`O=C(/C=C/c1cccs1)N1CCC2(CC1)Oc1ccc(Cl)cc1C(=O)C21CC(c2ccc(Cl)cc2)=NO1` (configuration not stated) gave FAS-TE inh 50.1* and FAS-TE inh conf 12.0.
COC(=O)c1ccc(C)c(NC(=O)CCSc2ccc(Cl)cc2)c1 was read as Redox H2O2 prof 2.1, FAS-TE inh -0.9, p97 ATPase inh 4.6, Furin inh -16.4, SUMO HTRF inh 19.0 and PKD1 inh -1.6.
Screening O=c1[nH]c(C2CCCN(S(=O)(=O)c3ccccc3)C2)nc2c1nnn2Cc1ccc2c(c1)OCCO2 (configuration not stated) returned FAS-TE inh 22.4 and SUMO HTRF inh 6.1.
Screening COc1ccc(/C(C)=N/Nc2cccc(C(=O)O)c2)cc1OC returned Redox H2O2 prof 0.3, FAS-TE inh -2.5, p97 ATPase inh -0.4, Furin inh -7.3, SUMO HTRF inh 16.2 and PKD1 inh -6.5.
CCOC(=O)C1CCN(C(=O)C2CCCN(c3ncnc4c3nc3n4CCCCC3)C2)CC1 (configuration not stated) was read as FAS-TE inh 0.3 and SUMO HTRF inh 10.1.
Screening CC(C)(C)c1ccc(NC(=O)COC(=O)CCN2C(=O)c3cccc([N+](=O)[O-])c3C2=O)cc1 returned Redox H2O2 prof 0.4, FAS-TE inh 83.3*, p97 ATPase inh 0.3, Furin inh -9.8, SUMO HTRF inh -7.5, PKD1 inh -12.9 and FAS-TE inh conf 35.9.
Screening COc1cccc(OCCOc2ccc(/C=C3/SC(=S)NC3=O)cc2)c1 returned FAS-TE inh 67.7*, SUMO HTRF inh 34.9 and FAS-TE inh conf 39.8.
`Cc1ccc(S(=O)(=O)N2C[C@H]3C(=O)C[C@@H]4C(=O)N(c5ccccc5)C(=O)[C@@H]4[C@@H]3C[C@H]2c2cccc(Cl)c2)cc1` gave FAS-TE inh 85.0* and FAS-TE inh conf 1.5.
For CCN(C(=O)COC(=O)c1[nH]c(=O)[nH]c(=O)c1N)c1ccccc1 the results were Redox H2O2 prof -1.8, FAS-TE inh -2.3, p97 ATPase inh 2.4, Furin inh -26.2, SUMO HTRF inh 11.6 and PKD1 inh -7.4.
For COc1ccc(CNC(=O)CN2C(=O)NC3(CCCCCCC3)C2=O)cc1 the results were FAS-TE inh 2.4.
CCOc1ccc(S(=O)(=O)Nc2ccc(C(=O)N/N=C/c3c(C)nn(-c4ccccc4)c3N3CCCC3)cc2)cc1 was read as Redox H2O2 prof -0.4, FAS-TE inh 54.6*, p97 ATPase inh -3.8, Furin inh -0.7, SUMO HTRF inh 6.8, PKD1 inh 1.3 and FAS-TE inh conf 0.1.
`Cc1ccc(C(=O)OCC(=O)NC(C)c2ccccc2)cc1C` (configuration not stated) gave FAS-TE inh -0.7.
O=C1CCC[C@@H]2C[C@@]3(C[C@@H]4CCN1[C@H]24)Nc1cc(Cl)c(Cl)cc1NC3=NCc1ccccc1 was read as FAS-TE inh 52.5* and FAS-TE inh conf 36.2.
For Cc1ccc(CN2CC(=O)N3[C@H]4c5cc(C)ccc5OC[C@@H]4[C@H](c4ccccc4)[C@]3(C)C2=O)cc1 the results were FAS-TE inh 51.9* and FAS-TE inh conf 9.2.
For N#CC1=C(N)NC(SCC(=O)O)=C(C#N)C12CCCC2 the results were Redox H2O2 prof 2.5, FAS-TE inh -3.6, p97 ATPase inh 8.8, Furin inh -14.6, SUMO HTRF inh 11.6 and PKD1 inh -11.0.
CC(C)(C)c1nc2scc(-c3ccc(Cl)cc3)c2c(=O)o1 was read as Redox H2O2 prof 0.6, FAS-TE inh -2.0, p97 ATPase inh -3.1, Furin inh -18.5, SUMO HTRF inh 10.9 and PKD1 inh -2.8.
Screening O=C(COc1ccc2c3c(c(=O)oc2c1)CCC3)N1CCN(c2ccccc2)CC1 returned FAS-TE inh 50.5* and FAS-TE inh conf 34.3*.
O=C(Nc1ccc(F)cc1)C(c1ccccc1)N1CCN(S(=O)(=O)c2ccc3ccccc3c2)CC1 (configuration not stated) was read as Redox H2O2 prof 0.8, FAS-TE inh 85.7*, p97 ATPase inh 7.1, Furin inh 8.4, SUMO HTRF inh -34.1, PKD1 inh 0.1 and FAS-TE inh conf 18.2.
For O=C(COc1ccccc1[N+](=O)[O-])Nc1ccc2c(c1)CCC2 the results were FAS-TE inh 5.5.
For CCOC(=O)c1ccc(NC(=O)CCNC(=O)c2ccc([N+](=O)[O-])cc2)cc1 the results were Redox H2O2 prof 0.0, FAS-TE inh 49.5, p97 ATPase inh 3.6, Furin inh -18.2, SUMO HTRF inh -5.2 and PKD1 inh -6.2.
For COc1ccc(-c2cc(C)no2)cc1S(=O)(=O)N1CCN(c2ccccc2F)CC1 the results were FAS-TE inh 30.0 and SUMO HTRF inh 13.1.
COC(=O)C(C)(C)c1cccnc1C#N was read as FAS-TE inh -4.8.
O=C(Nc1cc([N+](=O)[O-])ccc1Cl)C(Sc1ccccc1)c1ccccc1 (configuration not stated) was read as Redox H2O2 prof -1.1, FAS-TE inh 73.2*, p97 ATPase inh -5.7, Furin inh 3.7, SUMO HTRF inh -1.6, PKD1 inh -2.5 and FAS-TE inh conf 67.3*.
`CC(=O)N1CCN(S(=O)(=O)c2cccc(C(=O)OCc3ccc(C(C)(C)C)cc3)c2)CC1` gave FAS-TE inh 88.5* and FAS-TE inh conf 51.2*.
For Nc1cc(=O)[nH]c(SCC(=O)c2ccc(F)cc2)n1 the results were FAS-TE inh 0.5 and SUMO HTRF inh 16.6.
